The panel holds about 83,000 compounds, 20% with a hit somewhere; the sample as a whole holds those more often.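 The endpoint reported here, percent growth, reads 100 for growth as untreated, 0 for no net growth and -100 for all cells dead.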 Values without a mark were called inactive. Activity calls are given as the source filed them. The calls were made as follows: active = growth percent below 10; inactive = the rest.

This assay has as its system NCI-H322M lung. Kind of assay: NCI-60 one-dose screen, 48 h (100 = growth as untreated, 0 = no growth, -100 = all killed). To be noted: 10 µM.
Regarding `COc1cccc(-c2ccnc(/N=C(\N)Nc3ccc(S(=O)(=O)Nc4nc(C)cc(C)n4)cc3)n2)c1`, the growth is 107%.
Regarding `O/N=C(\CSc1nnc(-c2c[nH]c3ccccc23)n1-c1ccccc1)c1ccc(Cl)cc1`, the growth is -49.3% (active).
For the compound `COC(=O)c1c(C(=O)OC)c2n(c1C)[C@@H]([C@@H](C)[C@H]1CC[C@H]3[C@@H]4CCC5=CC(=O)CC[C@]5(C)[C@H]4CC[C@]13C)SC2`, the growth is 72.8%.
As for `Cc1ccc(-c2cc(C(=O)N=Nc3c(O)[nH]c4ccc(Br)cc34)c3ccccc3n2)cc1`, the figure is 80.9%.
For the compound `COc1ccc(-c2c(N)c(=O)n(C)c3ccccc23)cc1`, the growth is 77%.
The result for `O=c1cc(-c2ccccc2)oc2cc(OCCCNCc3ccccc3)cc(O)c12` reads 31%.
On to `COc1cccc2nc(Nc3cccc(NC(=O)c4ccc(CN5CCCN(C)CC5)c(C(F)(F)F)c4)c3)ccc12`, for which the growth was -100% (active).
As for `COc1ccc(-c2cc(-c3cc(C(=O)c4ccc(Br)cc4)n4ccc(C)cc34)nc(N)c2C#N)cc1`, the growth was 93.6%.
Turning to `O=C1CCC(N2Cc3c(NCc4ccc(-c5ccccc5)cc4)cccc3C2=O)C(=O)N1` (configuration not stated), the growth is 77.2%.
Consider `COc1ccc(CN2[C@@H](C(=O)NCc3ccc(C(=O)NO)cc3)Cc3c([nH]c4ccccc34)[C@@H]2C2CC2)cc1`, for which the growth was 42%.
As for `CCOC(=O)c1c(CSc2ccccc2)n(C)c2cc(CN(C)C)c(O)c(CN(C)C)c12`, the figure is 47.7%; as for `CCOC(=O)CNC(=O)CN(Cc1ccccc1)C(=O)[C@@]1(C)CCC[C@]2(C)[C@H]3C[C@H]4C(C(C)C)=C[C@]3(CC[C@H]21)[C@@H]1C(=O)OC(=O)[C@@H]14`, 106%.

(Values after PubChem BioAssay (NCI).)
